Source: PubChem BioAssay AID1224853 (National Center for Advancing Translational Sciences (NCATS), 2016)
Inconclusive results are not listed. Activity calls are given as the source filed them. Calls come from the whole dose curve; as a rule, active = well fitted inhibition curve with a large enough effect; inconclusive = small, poorly fitted or top-dose-only effect; inactive = no such curve, though single readings can be large or run the other way.

Test: Confirmation assay for measurement of the activity of small molecule inhibitors on Zika virus induced Caspase-3 activity in human astrocytoma cells
Details: SNB-19 ZIKV-induced caspase-3/7, luminescence, 6 h; series mostly up to 46.1 µM; activity change, negative = inhibition: at the top concentration
Outline: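 SNB-19 astrocytoma cells pretreated with compound 1 h, then infected with ZIKV (2 FFU/cell) for 6 h at 37 C. Caspase-3/7 luminescence read; percent inhibition normalized to uninfected and infected wells.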

SMILES	activity change, negative = inhibition	Potency
Cc1c(NC(=O)c2ccc(C(C)(C)C)cc2)cccc1-c1cn(C)c(=O)c(Nc2ccc(C(=O)N3CCOCC3)cc2)n1	-15.3% (inactive)	
O=C(Nc1cc2cc[nH]c2cn1)c1ccccc1		4.35 µM (active)
CCOC1OC(=O)C[C@H]1NC(=O)[C@@H]1CCCN1C(=O)[C@@H](NC(=O)c1ccc(N)c(Cl)c1)C(C)(C)C (some centres not stated)	-20.4% (inactive)	
O=c1c2ccccc2nc2n1CCc1c-2[nH]c2ccccc12		4.89 µM (active)
CN1CC(=O)N/C1=N/C(=O)Nc1cccc(Cl)c1		6.9 µM (active)
CC1=C(CO)C(=O)O[C@@H]([C@@H](C)[C@H]2CC[C@H]3[C@@H]4C[C@H]5O[C@]56[C@@H](O)C=CC(=O)[C@]6(C)[C@@H]4CC[C@]23C)C1	-1.09% (inactive)	
c1ccc2[nH]c(-c3cscn3)nc2c1		12.3 µM (active)
O=C(Nc1ccc(C(=O)O)c(O)c1)c1ccccc1		6.15 µM (active)
O=C(/C=C/c1ccc(O)cc1)c1ccc(O)cc1O		2.45 µM (active)
O=C1C[C@@H](c2ccc(O)cc2)Oc2cc(O)cc(O)c21		15.5 µM (active)
C[C@@H](O[C@H]1OCCN(Cc2n[nH]c(=O)[nH]2)[C@@H]1c1ccc(F)cc1)c1cc(C(F)(F)F)cc(C(F)(F)F)c1	116% (inactive)	
O=C(c1ccccc1)c1ccc2n1CCC2C(=O)O (configuration not stated)		17.3 µM (active)
NC1CCC(Nc2nc(Nc3ccc(C(=O)N4CCCCC4)cc3)c3ncn(-c4cccc(F)c4)c3n2)CC1 (configuration not stated)	99.3% (inactive)	
O=C(O)c1ccccc1NCCc1ccccc1	-28.5% (inactive)	
Cc1[nH]c(C=C2C(=O)Nc3ccccc32)c(C)c1CCC(=O)O	0.798% (inactive)	
CC(C)(C)COc1ccc(-n2cc(C(=O)O)cn2)cc1C#N		25.1 µM (active)
O=C(Nc1ccc([N+](=O)[O-])cc1Cl)c1cc(Cl)ccc1O		1.95 µM (active)
Nc1ccc(O)c(C(=O)O)c1	-11.2% (inactive)	
Cc1ccc(O)c(N=Nc2ccccc2)n1		5.48 µM (active)
COc1cc2nc(N3CCN(C(=O)C4CCCO4)CC3)nc(N)c2cc1OC (configuration not stated)		17.3 µM (active)
Cc1ccc2c(n1)Oc1ccc(C(C)C(=O)OCC(=O)N(C)C)cc1C2 (configuration not stated)		10.9 µM (active)
CC(C)c1ccc2oc3nc(N)c(C(=O)O)cc3c(=O)c2c1		1.95 µM (active)
